Data from PubChem BioAssay (NCATS).
Inconclusive results are not listed. Where a call stands in place of a potency, no number is given. A number with no mark means an inactive call. Activity calls are given as the source filed them. The call rests on the fitted dose curve; in most records, active means well fitted inhibition curve with a large enough effect; inconclusive means small, poorly fitted or top-dose-only effect; inactive means flat fitted curve, though single readings scatter.

test system: Zika virus NS2B-NS3 protease; assay: Primary screen GU AMC qHTS for Zika virus inhibitors (AID 1347154); conditions: Zika NS2B-NS3 unlinked protease, AMC fluorogenic substrate; series mostly up to 54.1 µM; further: nearly all actives have a fitted effect of over 70% in size
How it was run: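 Unlinked Zika NS2B hydrophilic domain–NS3 protease complex at 25 nM in 10 mM Tris-HCl pH 8.0, 0.01% Tween 20, with an AMC peptide substrate. Fluorescence change (340/450 nm) over 15 min at room temperature, normalized to controls, fitted to 4-parameter Hill.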

Row | SMILES | Potency | activity change, negative = inhibition
1 | CCCCOc1ccc(C(=O)CCN2CCCCC2)cc1 | inactive | –
2 | COc1cccc2c1C(=O)c1c(O)c3c(c(O)c1C2=O)C[C@@](O)(C(C)=O)C[C@@H]3O[C@H]1C[C@H](N)[C@H](O)[C@H](C)O1 | inactive | –
3 | COc1ccc(CCN2CCC(Nc3nc4ccccc4n3Cc3ccc(F)cc3)CC2)cc1 | inactive | –
4 | CC1(C)O[C@@H]2C[C@H]3[C@@H]4C[C@H](F)C5=CC(=O)CC[C@]5(C)[C@H]4[C@@H](O)C[C@]3(C)[C@]2(C(=O)CO)O1 | inactive | –
5 | CCN1CCCC1=O | inactive | –
6 | C[C@]12C=CC(=O)C=C1[C@@H](F)C[C@@H]1[C@@H]2[C@@H](O)C[C@@]2(C)[C@H]1CC[C@]2(O)C(=O)CO | inactive | –
7 | CCN(CCCCOC(=O)c1ccc(OC)c(OC)c1)C(C)Cc1ccc(OC)cc1 (centres undefined) | inactive | –
8 | Nc1ccc(C(=O)O)cc1 | inactive | –
9 | CC(=O)c1ccc2c(c1)N(CCCN1CCC(CCO)CC1)c1ccccc1S2 | inactive | –
10 | Cc1ncc(CSSCc2cnc(C)c(O)c2CO)c(CO)c1O | inactive | –
11 | Cc1c(F)c(N2CCNC(C)C2)cc2c1c(=O)c(C(=O)O)cn2C1CC1 (centres undefined) | inactive | –
12 | C[C@]12CCC(=O)C=C1CC[C@H]1[C@@H]3CC[C@](O)(C(=O)CO)[C@@]3(C)C[C@H](O)[C@@]12F | inactive | –
13 | CC1(C)O[C@@H]2[C@@H](CO[C@@]3(COS(N)(=O)=O)OC(C)(C)O[C@@H]23)O1 | inactive | –
14 | CCCCCCCCCCCCCCNCCO | inactive | –
15 | O=c1[nH]c(=O)n([C@H]2C[C@H](O)[C@@H](CO)O2)cc1C(F)(F)F | inactive | –
16 | OC[C@H]1O[C@@H](n2cnc3c(=S)nc[nH]c32)[C@H](O)[C@@H]1O | inactive | –
17 | CNC(=O)CN(CCN(CCN(CC(=O)[O-])CC(=O)NC)CC(=O)[O-])CC(=O)[O-].O.[Gd+3] | inactive | –
18 | O=C1c2ccccc2C(=O)C1c1ccccc1 | inactive | –
19 | CC(C)COC(=O)c1ccc(N)cc1 | inactive | –
20 | COc1cc(OC)cc(OC)c1 | inactive | –

Row | SMILES | Potency | activity change, negative = inhibition
21 | COc1ccc(C2C(=O)c3ccccc3C2=O)cc1 | inactive | –
22 | O=C(N/N=C/c1ccccc1O)c1ccncc1 | inactive | –
23 | O=C(Nc1ccc(Cl)c(Cl)c1)C1CC1 | inactive | –
24 | COc1cc2c(cc1OC)C(C(C(=O)N(CCc1ccc(OC)c(OC)c1OC)CCc1ccc(OC)c(OC)c1OC)c1ccccc1)=NCC2 (centres undefined) | inactive | –
25 | N[C@H](Cc1c[nH]c2ccccc12)C(=O)O | inactive | –
26 | Clc1ccc2c(c1)CCc1cccnc1C2=C1CCNCC1 | inactive | –
27 | COc1cc2c(cc1OC)[C@@H]1CC(=O)[C@@H](CC(C)C)CN1CC2 | inactive | –
28 | C[C@]12C=CC(=O)C=C1CC[C@@H]1[C@@H]2[C@@H](O)C[C@@]2(C)[C@H]1CC[C@]2(O)C(=O)CO | inactive | –
29 | COc1ccc(/C=C/C(=O)c2ccc(OC)cc2OC)cc1 | inactive | –
30 | C[C@@H]1C[C@H]2[C@@H]3C[C@H](F)C4=CC(=O)C(Cl)=C[C@]4(C)[C@@]3(F)[C@@H](O)C[C@]2(C)[C@@]1(O)C(=O)CO | inactive | –
31 | CCOc1ccc(Cc2nccc3cc(OCC)c(OCC)cc23)cc1OCC | inactive | –
32 | Nc1ccc(/C=C/c2ccc(N)cc2S(=O)(=O)O)c(S(=O)(=O)O)c1 | – | -4.58% [at 0.59 µM]
33 | CN1CCCC(CC2c3ccccc3Sc3ccccc32)C1 (centres undefined) | inactive | –
34 | CC(=O)OCC(=O)[C@@]12N=C(C)O[C@@H]1C[C@H]1[C@@H]3CCC4=CC(=O)C=C[C@]4(C)[C@H]3[C@@H](O)C[C@@]12C | inactive | –
35 | CCCCN1CCCC1C(=O)Nc1c(C)cc(C)cc1C (centres undefined) | inactive | –
36 | C[C@]12CCC(=O)C=C1[C@@H]1C[C@@H]1[C@H]1[C@@H]3[C@@H]4C[C@@H]4[C@@]4(CCC(=O)O4)[C@@]3(C)CC[C@@H]12 | inactive | –
37 | CN(C)CC/C=C1/c2ccccc2COc2ccc(CC(=O)O)cc21 | inactive | –
38 | Oc1c(I)cc(I)c2cccnc12 | inactive | –
39 | C=C1C(=C/C=C2\CCC[C@]3(C)[C@@H]([C@H](C)/C=C/[C@@H](O)C4CC4)CC[C@@H]23)C[C@@H](O)C[C@@H]1O | inactive | –
